The list is not random: actives were taken first. Their share in the collection is about 2.7%.
mIDH1 inhibitor: qHTS for Inhibitors of mutant isocitrate dehydrogenase 1 (IDH1): qHTS; Isocitrate dehydrogenase [NADP] cytoplasmic (Homo sapiens), O75874; IDH1-R132H enzyme, NADPH consumption, diaphorase/resazurin fluorescence; Potency, µM (highest dose often 76.6 µM), without a hit: at the highest dose activity change, negative = inhibition, usual class: inhibitors; 0.093% of 390,000 active; also: potency is read from the fitted curve at half-maximal effect; % is scaled to controls: 0 for no effect and ±100 for the full control effect; nearly all actives have a fitted effect of over 65% in size
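IDH1-R132H (0.5 ug/mL dispensed) in pH 7.5 Tris buffer was preincubated 30 min with compound, then given a substrate mix of 0.016 mM NADPH and 2 mM alpha-KG for 80 min at room temperature; remaining NADPH was read by diaphorase/resazurin fluorescence.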
Nrf2 inh: Nrf2 qHTS screen for inhibitors. AID 504444, 2011. 2.1% of 360,000 active. A549 ARE-Fluc reporter, luciferase luminescence, 18-24 h. Potency, µM (top dose mostly 46 µM), inactives show at the highest dose activity change, negative = inhibition, most hits filed as inhibitors; also: potency is read from the fitted curve at half-maximal effect; % is scaled to controls: 0 for no effect and ±100 for the full control effect; nearly all actives have a fitted effect of over 60% in size
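In this cell-based qHTS, ARE-driven firefly luciferase in A549 cells reports Nrf2 activity; the luminescent signal after BugLite lysis is the measured value, with a prior CellTiter-Fluor read for cell health.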
A549 tox-1: Nrf2 qHTS screen for inhibitors: counterscreen for cytotoxicity | A549 ARE-Fluc cells, CellTiter-Fluor viability, 18-24 h | Potency, µM (titrated, usually from 46 µM), inactives show top-dose activity change, negative = cytotoxicity, actives largely listed as inhibitors | 0.16% of 390,000 active | AID 504648, 2011; also: potency is read from the fitted curve at half-maximal effect; % is scaled to controls: 0 for no effect and ±100 for the full control effect
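A549 ARE-Fluc cells in 5% FBS OPTI-MEM, 5000 cells/well, rested 2 h then exposed to compounds in concentration-response for 18-24 h at 37 °C. Viability by CellTiter-Fluor fluorescence (Ex 405/Em 525) after 30 min; luciferase luminescence (BugLite, 15 min, RT) read afterwards.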
Nrf2 ARE act: qHTS of Nrf2 Activators; 0.31% of 410,000 active; Potency, µM (top dose mostly 46.1 µM), inactives show at the highest dose activation, actives largely listed as activators; AREc32 ARE-luciferase reporter (MCF7-derived line), luminescence, 24 h; AID 624171, 2012; also: potency is read from the fitted curve at half-maximal effect; % of control where 0% means no effect; nearly all actives have a fitted effect of over 65% in size
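For detection, Steady-Glo was added and plates sat 30 min at RT; before that, AREc32_Fluc cells grown overnight in OPTI-MEM/5% FBS had been treated with 23 nL compound for 24 hr at 37 deg C.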
LDHA inh: qHTS assay for inhibitors of human lactate dehydrogenase | L-lactate dehydrogenase A chain (Homo sapiens), P00338 | purified LDHA, NADH/diaphorase-resazurin fluorescence; hits give low values | 0.15% of 480,000 active | activity change, % (values are at about 110 or 230 µM); in the data active = activity change below about -30%; inconclusive = mostly about -25% to -30%;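 also: plate controls were DMSO wells for no effect and wells without enzyme for full effect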
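Enzyme activity of human lactate dehydrogenase 5 (2 nM; 0.06 mM NADH, 0.2 mM pyruvate, 5 min, RT) is measured via a resazurin/diaphorase fluorescence readout of residual NADH.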
12-LOX inh: Primary qHTS assay for inhibitors of human arachidonate 12S-lipoxygenase (ALOX12): Round 2; Potency, µM (highest dose often 108 µM), for inactives: at the top dose activity change, negative = inhibition, usual class: inhibitors; purified 12hLO, xylenol orange hydroperoxide absorbance; 1.1% of 580,000 active; AID 1671190, 2021; Polyunsaturated fatty acid lipoxygenase ALOX12 (Homo sapiens), P18054; also: potency is read from the fitted curve at half-maximal effect; % is scaled to controls: 0 for no effect and ±100 for the full control effect
Target sequence (P18054 whole entry, looked up): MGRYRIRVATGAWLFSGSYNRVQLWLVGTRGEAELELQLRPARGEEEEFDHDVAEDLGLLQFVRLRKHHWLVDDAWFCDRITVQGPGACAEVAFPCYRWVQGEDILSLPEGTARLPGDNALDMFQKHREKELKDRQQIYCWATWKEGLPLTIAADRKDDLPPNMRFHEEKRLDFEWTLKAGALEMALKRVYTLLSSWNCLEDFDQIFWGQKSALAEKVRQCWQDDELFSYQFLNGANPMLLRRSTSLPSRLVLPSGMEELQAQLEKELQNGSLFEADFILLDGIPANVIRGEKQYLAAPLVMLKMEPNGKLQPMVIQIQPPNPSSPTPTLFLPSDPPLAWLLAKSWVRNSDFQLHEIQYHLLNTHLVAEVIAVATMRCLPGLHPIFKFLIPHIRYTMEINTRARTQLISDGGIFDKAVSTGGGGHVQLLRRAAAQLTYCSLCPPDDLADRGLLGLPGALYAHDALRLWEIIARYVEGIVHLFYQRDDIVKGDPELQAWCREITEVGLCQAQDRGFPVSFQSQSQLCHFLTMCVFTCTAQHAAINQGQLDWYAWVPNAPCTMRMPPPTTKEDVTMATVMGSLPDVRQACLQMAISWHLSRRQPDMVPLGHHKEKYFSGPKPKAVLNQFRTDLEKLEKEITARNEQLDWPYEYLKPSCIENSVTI
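Purified human 12hLO at 150 nM in 25 mM Hepes, 0.01% Triton X-100, pH 7.0, preincubated 15 min at room temperature with compound. Reaction started with 40 uM arachidonic acid, 30 min at room temperature. Hydroperoxide measured by Fe-xylenol orange, 573/405 nm absorbance ratio.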
FLuc enzyme inh: Nrf2 qHTS screen for inhibitors: Purified Fluc Biochemical Counterscreen for Hit Validation; Potency, µM (top dose mostly 57.5 µM), inactives show at the top dose activity change, negative = inhibition, hits mostly inhibitors; AID 720522, 2013; 4% of 1,400 active; purified firefly luciferase, luminescence inhibition; shares compounds with Nrf2 inh; also: potency is read from the fitted curve at half-maximal effect; % is scaled to controls: 0 for no effect and ±100 for the full control effect; nearly all actives have a fitted effect of over 65% in size
A549 tox-2: Nrf2 qHTS screen for inhibitors: A549 ARE-Fluc Cytotoxicity Counterscreen for Hit Validation. shares compounds with Nrf2 inh. A549 ARE-Fluc cells, cytotoxicity counterscreen. Potency, µM (highest dose often 46.1 µM), inactives show at the top dose activity change, negative = cytotoxicity, hits mostly inhibitors. 2% of 1,400 active. AID 720523, 2013;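 also: potency is read from the fitted curve at half-maximal effect; cells exposed to compounds for 18 to 24 hours; % is scaled to controls: 0 for no effect and ±100 for the full control effect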
ARE-Fluc inh: Nrf2 qHTS screen for inhibitors: Nrf2 A549 ARE-Fluc Confirmation Assay for Hit Validation. shares compounds with Nrf2 inh. A549 ARE-firefly luciferase reporter, luminescence. Potency, µM (top dose mostly 46.1 µM), for inactives: at the highest dose activity change, negative = inhibition, most hits filed as inhibitors. 74% of 1,400 active; also: potency is read from the fitted curve at half-maximal effect; % is scaled to controls: 0 for no effect and ±100 for the full control effect; nearly all actives have a fitted effect of over 65% in size
* = called active by the depositor; ? = inconclusive; . = no result shown; [ ] = dose if it differs, or a comment. Unless noted, calls follow the shape of the dose curve; as a rule, active = well fitted curve in the direction sought with a large enough effect; inconclusive = small, poorly fitted or top-dose-only effect, or another doubt; inactive = no such curve, though single readings can be large; an effect the other way counts as inactive or inconclusive.

SMILES	mIDH1 inhibitor	Nrf2 inh	A549 tox-1	Nrf2 ARE act	LDHA inh	12-LOX inh	FLuc enzyme inh	A549 tox-2	ARE-Fluc inh
CCOC(=O)OCC(=O)C1(O)CCC2C3CCC4=CC(=O)CCC4(C)C3C(O)CC21C (centres undefined)	2%	0.21µM*	-6%	4%	2	-2%	1%	4%	.
Cc1ccc(C(=O)OCn2ncc(Cl)c(Cl)c2=O)cc1	8%	?	.	?	2	0%	.	.	.
COc1ccc(-c2c(C#N)c(SCC(=O)c3cc4ccccc4oc3=O)nc(C)c2C(=O)Nc2ccccc2)cc1	-7%	6.5µM*	-13%	0%	-8	-20%	-19%	-18%	15µM*
Clc1ccc2c(NCc3cccs3)ncnc2c1	15%	16µM*	-4%	0%	-5	0%	.	.	.
Nc1ncnc2c(C3OC(CO)C(O)C3O)c[nH]c12 (centres undefined)	2%	0.23µM*	?	0%	-9	11%	2%	?	0.1µM*
O=C(Nc1ccc(C(=O)N2CCOCC2)cc1)c1cccc(Br)c1	5%	-8%	-17%	4%	-3	4%	.	.	.
Cc1ccc(S(=O)(=O)NCc2ccncc2)cc1	7%	2.6µM*	-6%	2%	-4	0%	3%	-7%	18µM*
CC1Cc2ccccc2N1C(=O)c1nn(C(C)C)c(=O)c2ccccc12 (centres undefined)	.	.	.	.	3	-59%	.	.	.
COc1cccc(-c2cc(-c3cn[nH]c3)c3cncn3c2)c1	.	.	.	.	.	-5%[176 µM]	.	.	.
CCCn1c(CNc2ccccc2O)nc2ccccc21	6%	14%	-6%	14µM*	24	?	.	.	.
O=[N+]([O-])c1ccc(C(O)CN2CCN(c3ccccc3)CC2)cc1 (centres undefined)	5%	-6%	-7%	0%	-4	0%	.	.	.
Cc1nc(N)nc(N)c1-c1ccc(Cl)c(Cl)c1	6%	?	-6%	4%	-8	-8%	2%	-12%	1.2µM*
Cc1nc2cc(NC(=O)COc3ccccc3Cc3ccccc3)ccc2o1	.	.	.	.	6	-13%	.	.	.
Cc1noc2ncnc(N3CCN(c4cccc(C(F)(F)F)c4)CC3)c12	-1%	8.2µM*	-1%	-1%	-4	-20%	2%	-5%	8.2µM*
Cc1cc(C)c(-c2csc(NC(=O)C3=NN(c4ccccc4)C(=O)CC3)n2)c(C)c1	10%	?	-12%	7%	1	-11%	.	.	.
Cc1ccc(NC(=O)CSc2nnc(C)c(=O)n2N)cc1Cl	-7%	-1%	-1%	-1%	-12	13%	.	.	.

Source: PubChem
